Assay [1] is described as follows: CCTE_Harrill_HTTr_Apoptosis_MCF7: CCTE's 6-hour Apoptosis Assessment for the High-Throughput Transcriptomics (HTTr) Platform, in MCF-7 cells cultured in DMEM + 10% fetal bovine serum, Harrill Lab (AID 2284011). The essentials: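 MCF-7 cells in DMEM + 10% fetal bovine serum were exposed to chemicals for 6 hours over an eight-point dilution series. Caspase-3/7 activation was imaged by high content imaging with CellEvent Caspase 3/7 Green; bidirectional fitting used DMSO as baseline.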

Assay [2] is described as follows: CCTE_Shafer_MEA_acute_burst_number: CCTE's Neural Acute Assay for Single-Electrode Bursts, Shafer Lab (AID 2284013). The essentials:
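Burst totals were derived with adaptive spike detection (8x rms threshold) on filtered signals from rat cortical cultures; change relative to pre-treatment baseline after 40-min compound exposure (0.03-40 uM) was fitted in the negative direction against DMSO.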

Assay [3] is described as follows: CCTE_Shafer_MEA_acute_per_burst_spike_number_mean: CCTE's Neural Acute Assay for Average Number of Spikes Per Burst, Shafer Lab (AID 2284015).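 Further: hits are decreases in mean spikes per burst versus baseline.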 A digest of the protocol:
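Primary rat cortical neurons on 48-well MEA plates, treated on DIV 13 or 15 at 0.03-40 uM. Spontaneous activity recorded 40 min before and 40 min after compound at 37 C; percent change in mean spikes per single-electrode burst per well, fitted in the loss direction versus DMSO.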

Assay [4] can be described thus: CCTE_Shafer_MEA_acute_interburst_interval_mean: CCTE's Neural Acute Assay for Mean Interburst Interval, Shafer Lab (AID 2284016).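 Further: percent change of mean interburst interval versus each well's own pre-dose baseline; curves fitted for decrease in interburst interval relative to DMSO.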 A digest of the protocol:
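Primary rat cortical neurons on 16-electrode MEA wells were recorded 40 min at baseline on DIV 13 or 15, then 40 min after compound (0.03-40 uM), at 37 C. Value is percent change in mean interburst interval per well, DMSO as negative control.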

A short description of assay [5]: CCTE_Shafer_MEA_acute_burst_percentage_mean: CCTE's Neural Acute Assay for Percentage of Spikes in a Burst, Shafer Lab (AID 2284017).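 On AC50: curve fitted for loss of signal so potency reflects decreased burst percentage.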 A digest of the protocol: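 Primary rat cortical neurons on 16-electrode MEA wells; 40 min baseline recorded at DIV 13 or 15, then 40 min after compound (0.03-40 uM) at 37 C. Well-mean fraction of spikes in single-electrode bursts; percent change from baseline, DMSO as negative control.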

Assay [6] can be described thus: CCTE_Shafer_MEA_acute_burst_percentage_std: CCTE's Neural Acute Assay for Standard Deviation of Burst Percentage, Shafer Lab (AID 2284018).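 Further: fitted in the negative direction so actives lower burst percentage SD.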 The essentials:
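Primary rat cortical neurons on 16-electrode MEA wells were recorded 40 min at baseline (DIV 13 or 15), then 40 min after compound (0.03-40 uM), at 37 C. Well value is SD across electrodes of spikes-in-bursts/total spikes; endpoint is percent change, DMSO-referenced.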

Assay [7] can be described thus: CCTE_Shafer_MEA_acute_per_network_burst_spike_number_std: CCTE's Neural Acute Assay for Standard Deviation of Number of Spikes in a Network Burst, Shafer Lab (AID 2284020).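 Further: fitted for decrease in spike-number SD versus DMSO so actives lower it.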 A digest of the protocol:
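Acute MEA exposure, rat cortical neurons, 0.03-40 uM. Per-well % change versus own baseline; DMSO as negative control.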

A short description of assay [8]: CCTE_Shafer_MEA_acute_per_network_burst_electrodes_number_mean: CCTE's Neural Acute Assay for Mean Number of Electrodes in a Network Burst, Shafer Lab (AID 2284021).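 Further: curves fitted for decreases only so hits reduce electrodes per burst.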 A digest of the protocol: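 Rat primary cortical neurons on 16-electrode MEA wells were recorded 40 min at baseline on DIV 13 or 15, then 40 min after compound (0.03-40 uM), at 37 C. Value is percent change per well, fitted in loss direction versus DMSO.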

Assay [9] in a line: CCTE_Shafer_MEA_acute_network_burst_percentage: CCTE's Neural Acute Assay for Percentage of Network Bursts, Shafer Lab (AID 2284022).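 Further: curves fitted for loss so actives lower network burst percentage.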 The essentials:
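Primary rat cortical neurons on 16-electrode MEA wells, treated on DIV 13 or 15 with compound (0.03-40 uM); 40-min baseline and 40-min post-exposure recordings at 37 C. Value is percent change in spikes within network bursts versus baseline, DMSO negative control.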

Assay [10] is described as follows: CCTE_Shafer_MEA_acute_cross_correlation_area: CCTE's Neural Acute Assay for Area of Cross Correlation, Shafer Lab (AID 2284024).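 Further: area under pooled inter-electrode spike cross-correlation near zero lag as percent change from own baseline; curves fitted for loss of cross-correlation area so actives lower synchrony.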 The essentials: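 Primary rat cortical neurons on 48-well MEA plates (16 electrodes/well) were recorded 40 min at baseline on DIV 13 or 15, then 40 min with compound (0.03-40 uM) at 37 C; cross-correlation area expressed as percent change from baseline.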

Assay [11] can be described thus: CCTE_Shafer_MEA_acute_synchrony_index: CCTE's Neural Acute Assay for Synchrony, Shafer Lab (AID 2284027).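 Further: network synchrony index of spontaneous spiking in primary rat cortical neurons on MEAs; fitted for loss of signal so actives lower synchrony relative to DMSO.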 A digest of the protocol:
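Acute exposure of rat primary cortical neurons (DIV 13 or 15) at 0.03-40 uM. Synchrony index, 40 min before vs after, as % change relative to DMSO control.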

The target of assay [12] is Estrogen receptor (Homo sapiens) (UniProt P03372). Nature of the assay: CCTE_Deisenroth_AIME_384WELL_LUC_Active: CCTE's 384-well Estrogen Receptor Transactivation Assay with AIME metabolic competence (ERTA luciferase; metabolism positive), Deisenroth Lab (AID 2284030; active means hit-call score of the fitted dose curve at least 0.9, where 1 is the maximum). A digest of the protocol:
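Test chemicals (10-point series, 0.002 - 200 uM) were preincubated 2 hours with alginate-immobilized phenobarbital/beta-naphthoflavone-induced male Sprague Dawley rat liver S9; conditioned medium then went onto VM7Luc4E2 breast cells for 24 hour. Luciferase gain-of-signal fitted relative to 17beta-estradiol.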

A short description of assay [13]: CCTE_Deisenroth_AIME_384WELL_CTox_Active: Cytotoxicity Assessment (CTOX) in CCTE's 384-well Estrogen Receptor Transactivation Assay with AIME metabolic competence (metabolism positive), Deisenroth Lab (AID 2284037; active means hit-call score of the fitted dose curve at least 0.9, where 1 is the maximum;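 further: chemicals first conditioned 2 h by alginate-bound induced rat liver S9 before cells; activity means signal loss indicating cell death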). A digest of the protocol: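 VM7Luc4E2 breast cells received medium pre-incubated 2 h with chemical over alginate microspheres holding induced male Sprague Dawley rat liver S9; viability read 24 h later by protease-substrate fluorescence. Loss of signal, bidirectional fit, 0.002–200 uM.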

Assay [14] in a line: CCTE_Harrill_HTTr_CellCount_MCF7: CCTE's Cell Proliferation Assessment for the High-Throughput Transcriptomics (HTTr) Platform, Harrill Lab (AID 2284012; active means hit-call score of the fitted dose curve at least 0.9, where 1 is the maximum;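 further: intended direction is loss of nuclei count meaning fewer cells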). The essentials: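 For this full-screen endpoint, MCF-7 cultures received eight compound dilutions for six hours. Well nuclei counts from Hoechst imaging were analyzed relative to DMSO.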
Assay [15] deals with Estrogen receptor (Homo sapiens) (UniProt P03372). Description: CCTE_Deisenroth_AIME_96WELL_LUC_Active: CCTE's 96-well Estrogen Receptor Transactivation Assay with AIME metabolic competence (ERTA luciferase; metabolism positive), Deisenroth Lab (AID 2284023; active means hit-call score of the fitted dose curve at least 0.9, where 1 is the maximum). The essentials:
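Metabolism-positive mode: induced rat hepatic S9 in alginate microspheres conditions test solutions (0.002 - 200 uM, 10 points) for 2 hours. VM7Luc4E2 ER luciferase reporter cells then exposed 24 h; positive-direction fit against 17beta-estradiol, n=4 typical.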

Assay [16] in a line: CCTE_Deisenroth_AIME_96WELL_CTox_Active: Cytotoxicity Assessment (CTOX) in CCTE's 96-well Estrogen Receptor Transactivation Assay with AIME metabolic competence (metabolism positive), Deisenroth Lab (AID 2284028; active means hit-call score of the fitted dose curve at least 0.9, where 1 is the maximum). A digest of the protocol: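 Cytotoxicity in VM7Luc4E2 breast cells after 24 h exposure to medium from a 2 h metabolic pre-incubation with induced rat hepatic S9 in alginate microspheres; fluorescent live-cell protease readout, 10-point series 0.002–200 uM, n=4.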

Assay [17] is described as follows: CCTE_Deisenroth_AIME_96WELL_CTox_Inactive: Cytotoxicity Assessment (CTOX) in CCTE's 96-well Estrogen Receptor Transactivation Assay without AIME metabolic competence (metabolism negative), Deisenroth Lab (AID 2284029; active means hit-call score of the fitted dose curve at least 0.9, where 1 is the maximum). A digest of the protocol:
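Cytotoxicity in VM7Luc4E2 breast cells was scored as loss of fluorescent signal from a live-cell protease substrate 24 h after exposure, using bidirectional curve fitting. Test media came from a 2 h metabolism-negative pre-incubation (alginate-water, no hepatic S9) of compounds at 0.002-200 uM, with at least four replicates.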

Assay [18] in a line: CCTE_Shafer_MEA_dev_firing_rate_mean: CCTE's Neural Network Formation Assay for Mean Firing Rate, Shafer Lab (AID 2284031).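 On AC50: curve fitted for loss of firing so AC50 reflects decreased mean firing rate.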 The essentials:
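Extracellular spike frequency, AUC over DIV 5–12 recordings, in rat cortical neuron MEA cultures dosed from plating; loss direction vs DMSO.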

A short description of assay [19]: CCTE_Shafer_MEA_dev_per_burst_spike_percent: CCTE's Neural Network Formation Assay for Percent of Spikes in a Burst, Shafer Lab (AID 2284032).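 On AC50: fitted as a decrease in burst spike percentage below DMSO baseline.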 A digest of the protocol: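 Value is trapezoidal AUC over recordings on days 5, 7, 9 and 12 of the well-mean fraction of spikes falling in single-electrode bursts; rat cortical cultures exposed continuously from plating, treatment renewed DIV 5 and 9, fitted downward against DMSO.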

Assay [20] has as its target Estrogen receptor (Homo sapiens) (UniProt P03372). Description: CCTE_Deisenroth_AIME_96WELL_LUC_Inactive: CCTE's 96-well Estrogen Receptor Transactivation Assay without AIME metabolic competence (ERTA luciferase; metabolism negative), Deisenroth Lab (AID 2284025; active means hit-call score of the fitted dose curve at least 0.9, where 1 is the maximum). A digest of the protocol:
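Metabolism-negative arm: chemicals (0.002–200 uM, 10 points) incubated 2 h with alginate-water microspheres, then medium moved onto VM7Luc4E2 cells for 24 h luciferase read-out. Positive direction vs 17beta-estradiol; n≥4 experiments.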

Inconclusive results are not listed. Calls of active or inactive are those of the source. How the source made its calls, unless noted: active means hit-call score of the fitted dose curve at least 0.9, where 1 is the maximum; inactive means score below 0.9.

Sequence of Estrogen receptor (Homo sapiens) (P03372 whole entry, looked up): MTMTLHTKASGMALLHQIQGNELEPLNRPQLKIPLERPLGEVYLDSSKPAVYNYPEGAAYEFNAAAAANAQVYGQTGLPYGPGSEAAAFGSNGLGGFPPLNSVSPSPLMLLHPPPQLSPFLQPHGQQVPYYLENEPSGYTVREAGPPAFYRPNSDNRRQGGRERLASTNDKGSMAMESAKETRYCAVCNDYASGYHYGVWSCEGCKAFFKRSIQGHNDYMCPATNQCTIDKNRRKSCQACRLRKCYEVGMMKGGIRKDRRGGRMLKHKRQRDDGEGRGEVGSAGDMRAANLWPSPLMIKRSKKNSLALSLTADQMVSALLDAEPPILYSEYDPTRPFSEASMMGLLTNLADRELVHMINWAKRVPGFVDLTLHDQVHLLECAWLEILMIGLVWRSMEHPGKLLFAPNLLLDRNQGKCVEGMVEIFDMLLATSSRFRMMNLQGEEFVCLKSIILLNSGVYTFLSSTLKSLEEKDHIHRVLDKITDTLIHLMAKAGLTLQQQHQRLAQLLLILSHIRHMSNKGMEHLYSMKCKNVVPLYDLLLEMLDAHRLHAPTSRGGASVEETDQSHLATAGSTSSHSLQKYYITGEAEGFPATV

Regarding `O=C(O)c1ccccc1C(c1ccc(O)cc1)c1ccc(O)cc1`, the result in [1], in assay [2], in assay [3], in assay [4], in assay [6] and in [7] was inactive. Moreover, the outcome in assay [8], in assay [9] and in assay [13] was inactive. The AC50 (commonly the concentration giving half of the maximal activity seen) in [5] is 20 µM (active); in assay [10], 20 µM (active); in assay [11], 7.86 µM (active); in [12], 123 µM (active).

On to `CC(C)(C)c1ccc(O)c(C(C)(C)C)c1`, for which the result in assay [1] and in assay [14] was inactive. In addition, the half-maximal activity concentration (AC50) in [15] is 26.4 µM (active); in assay [16] it was 155 µM (active); in assay [17], 163 µM (active); in assay [13] it was 171 µM (active).

With `COc1ccc([N+](=O)[O-])cc1N`, the outcome in [1] and in assay [14] was inactive. Also, in assay [13], the AC50 is 100 µM (active).

In the case of `CCCCCCCCCCCCCCCS(=O)(=O)Oc1ccccc1`, the compound was classed as inactive in assay [2], in [3], in [4], in [5], in assay [6] and in assay [7]. In addition, the call in [8], in [9], in assay [10] and in [11] was inactive. Moreover, the AC50 in assay [12] is 19.5 µM (active).

In the case of `c1ccc2c(c1)Cc1ccccc1-2`, the result in [1], in [14], in [15], in [18] and in [19] was inactive.

Regarding `N#C[C@@H]1CC(F)(F)CN1C(=O)CNC1CC2CCC(C1)N2c1ncccn1` (some centres undefined), the outcome in assay [1], in assay [12] and in assay [13] was inactive.

For `CCCCCCCCC(=O)O`, the outcome in assay [1], in assay [14], in assay [12] and in [13] was inactive.

For the compound `COc1cc(CCC(=O)CC(=O)CCc2ccc(O)c(OC)c2)ccc1O`, the outcome in assay [1], in [14] and in [20] was inactive. Besides, the AC50 in assay [16] is 150 µM (active); in assay [17] it was 164 µM (active).

Regarding `CCCCCCCCCCCCc1ccccc1S(=O)(=O)O`, the result in [1], in assay [2], in [3], in assay [4], in assay [5] and in assay [6] was inactive. The result in [7], in assay [8], in assay [9] and in [10] was inactive. The AC50 in [11] is 33.1 µM (active).

With `CCCCC(CC)COC(=O)CCCCC(=O)OCc1ccccc1` (centres undefined), the result in assay [1], in [14], in [12] and in assay [13] was inactive.

On to `COC(=O)CCCCC(=O)OC`, for which the result in assay [1], in assay [14] and in [12] was inactive.

For the compound `COCC(C)OCC(C)O` (centres undefined), the result in [1], in assay [14], in assay [12] and in assay [13] was inactive.

Turning to `CCCCCCCC(=O)O`, the result in assay [1] and in [13] was inactive.

On to `CC1=C(/C=C/C(C)=C/C=C/C(C)=C/C(=O)O)C(C)(C)CCC1`, for which the result in [1] and in assay [14] was inactive. Moreover, the AC50 in assay [18] was 2.98 µM (active); in [19], 19.6 µM (active).

As to `CCCCC[C@H](O)CC(=O)CCc1ccc(O)c(OC)c1`, the outcome in assay [1], in assay [14], in assay [16] and in [17] was inactive. For the same compound, the AC50 was 26 µM (active) in assay [15] and 24.9 µM (active) in assay [20].

`Cc1ccc(S(=O)(=O)O)c(C)c1`: the compound was classed as inactive in [12] and in [13].

For `C=C(C)C(=O)OCCC(F)(F)C(F)(F)C(F)(F)C(F)(F)C(F)(F)C(F)(F)F`, the outcome in [1], in [14], in assay [18] and in [19] was inactive.

As for `OCCC(F)(F)C(F)(F)C(F)(F)C(F)(F)C(F)(F)C(F)(F)C(F)(F)C(F)(F)F`, the outcome in assay [1], in [2], in [3], in assay [4], in assay [5] and in [6] was inactive. Moreover, the compound was classed as inactive in assay [7], in assay [8], in [9], in assay [10], in assay [11] and in [12]. Besides, the outcome in assay [18] and in assay [19] was inactive.
